Calls of active or inactive are those of the source.
Experiments:
[1] = binders of probe aFSTL3 on microarray, primary screen, stem cell growth factor project, biochemical, small-molecule microarray, fluorescence 635/667 (AID 1064); settings: higher = more signal;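 also: measures binding of the biotinylated anti-FSTL3 antibody to printed compounds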
[2] = binders from COS7 lysate, DM2A8 probe, primary screen, torsin A project, cell lysate, small-molecule microarray, fluorescence 635/667 (AID 1065); settings: higher = more signal, COS7 lysate expressing mutant human TOR1A
[3] = binders of probe aFGF2 on microarray, primary screen, stem cell growth factor project, biochemical, small-molecule microarray, fluorescence 635/667 (AID 1067); settings: higher = more signal;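 also: measures binding of biotinylated aFGF2 protein to printed compounds on slides; z-score merges feature fluorescence and signal-to-noise across triplicate slides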
[4] = binders of probe aFGF10 on microarray, primary screen, stem cell growth factor project, biochemical, small-molecule microarray, fluorescence 635/667 (AID 1071); settings: higher = more signal;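 also: score merges 667 nm spot intensity and signal to noise from triplicate slides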
[5] = target: Neurogenic locus notch homolog protein 2 (Homo sapiens) (UniProt Q04721); test: Notch2 binders on small-molecule microarrays, primary screen, biochemical, small-molecule microarray, 635 nm fluorescence, stem cell growth factors (AID 1073); settings: Notch2 binding, higher = more signal
Chain of Neurogenic locus notch homolog protein 2 (Homo sapiens) (Q04721 whole entry, looked up, canonical isoform): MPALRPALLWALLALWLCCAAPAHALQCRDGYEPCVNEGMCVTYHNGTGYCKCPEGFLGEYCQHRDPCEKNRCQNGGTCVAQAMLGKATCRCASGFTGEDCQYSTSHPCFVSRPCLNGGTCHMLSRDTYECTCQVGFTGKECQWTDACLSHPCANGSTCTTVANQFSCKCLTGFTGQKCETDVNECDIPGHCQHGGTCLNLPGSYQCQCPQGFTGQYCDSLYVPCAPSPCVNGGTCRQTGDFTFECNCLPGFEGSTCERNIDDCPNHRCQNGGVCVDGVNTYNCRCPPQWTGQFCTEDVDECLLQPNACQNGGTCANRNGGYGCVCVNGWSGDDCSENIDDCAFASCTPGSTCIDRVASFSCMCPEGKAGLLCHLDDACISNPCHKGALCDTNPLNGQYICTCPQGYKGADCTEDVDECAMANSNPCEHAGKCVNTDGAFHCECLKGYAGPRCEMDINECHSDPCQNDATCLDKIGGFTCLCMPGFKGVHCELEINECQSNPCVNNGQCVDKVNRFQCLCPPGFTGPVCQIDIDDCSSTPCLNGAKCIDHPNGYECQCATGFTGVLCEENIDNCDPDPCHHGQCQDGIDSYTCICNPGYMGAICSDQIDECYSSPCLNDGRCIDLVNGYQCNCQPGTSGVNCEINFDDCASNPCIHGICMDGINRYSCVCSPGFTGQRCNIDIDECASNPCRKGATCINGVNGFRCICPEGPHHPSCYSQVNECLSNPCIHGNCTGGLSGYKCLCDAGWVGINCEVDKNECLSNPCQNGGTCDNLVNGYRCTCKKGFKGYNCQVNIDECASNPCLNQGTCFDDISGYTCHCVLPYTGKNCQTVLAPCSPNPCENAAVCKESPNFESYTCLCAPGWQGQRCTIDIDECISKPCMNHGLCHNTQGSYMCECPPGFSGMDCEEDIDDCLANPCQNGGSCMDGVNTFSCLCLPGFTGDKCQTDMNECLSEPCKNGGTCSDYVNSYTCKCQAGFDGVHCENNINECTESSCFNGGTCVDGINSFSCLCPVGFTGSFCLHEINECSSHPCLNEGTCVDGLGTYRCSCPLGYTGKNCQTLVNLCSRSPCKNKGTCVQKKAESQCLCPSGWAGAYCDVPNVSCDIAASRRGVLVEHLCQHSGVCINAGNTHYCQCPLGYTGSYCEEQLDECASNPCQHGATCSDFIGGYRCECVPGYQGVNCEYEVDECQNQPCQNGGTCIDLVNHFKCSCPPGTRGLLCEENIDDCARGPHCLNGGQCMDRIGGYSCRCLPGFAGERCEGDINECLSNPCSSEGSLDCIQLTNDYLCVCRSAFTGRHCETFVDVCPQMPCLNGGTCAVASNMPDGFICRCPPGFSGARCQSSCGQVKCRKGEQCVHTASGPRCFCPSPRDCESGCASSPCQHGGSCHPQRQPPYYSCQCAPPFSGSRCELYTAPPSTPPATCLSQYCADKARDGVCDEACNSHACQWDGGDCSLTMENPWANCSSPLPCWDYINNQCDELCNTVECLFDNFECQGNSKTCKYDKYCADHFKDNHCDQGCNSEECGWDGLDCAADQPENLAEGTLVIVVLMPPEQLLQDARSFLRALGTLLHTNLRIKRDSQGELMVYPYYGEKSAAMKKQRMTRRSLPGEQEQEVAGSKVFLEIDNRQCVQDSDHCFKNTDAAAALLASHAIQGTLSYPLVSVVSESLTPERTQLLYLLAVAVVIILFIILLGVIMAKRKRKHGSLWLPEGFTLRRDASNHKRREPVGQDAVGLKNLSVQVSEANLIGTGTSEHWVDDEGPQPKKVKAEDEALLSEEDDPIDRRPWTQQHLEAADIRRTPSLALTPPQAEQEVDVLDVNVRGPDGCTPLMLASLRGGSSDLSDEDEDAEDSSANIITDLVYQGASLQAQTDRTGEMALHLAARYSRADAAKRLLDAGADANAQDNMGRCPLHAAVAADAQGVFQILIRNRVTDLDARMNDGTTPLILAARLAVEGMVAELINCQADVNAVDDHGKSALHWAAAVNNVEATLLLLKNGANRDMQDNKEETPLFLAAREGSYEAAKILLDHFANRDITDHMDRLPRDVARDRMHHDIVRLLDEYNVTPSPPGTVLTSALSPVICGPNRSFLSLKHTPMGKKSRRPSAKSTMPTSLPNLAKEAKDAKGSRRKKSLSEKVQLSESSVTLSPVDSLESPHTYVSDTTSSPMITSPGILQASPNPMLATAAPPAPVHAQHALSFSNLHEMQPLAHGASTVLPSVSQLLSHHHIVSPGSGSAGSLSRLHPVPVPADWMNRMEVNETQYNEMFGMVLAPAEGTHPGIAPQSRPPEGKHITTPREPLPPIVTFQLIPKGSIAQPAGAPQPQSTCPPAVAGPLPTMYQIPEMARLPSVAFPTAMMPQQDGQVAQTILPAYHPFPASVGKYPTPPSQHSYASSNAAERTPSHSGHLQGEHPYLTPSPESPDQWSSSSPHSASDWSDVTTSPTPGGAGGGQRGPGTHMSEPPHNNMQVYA

[6] = target: Pro-neuregulin-1, membrane-bound isoform (Homo sapiens) (UniProt Q02297); test: NRG1 binders on small-molecule microarrays, primary screen, psychiatric disease protein project, biochemical, small-molecule microarray, fluorescence 635/667 (AID 1075); settings: NRG1 binding, 635 nm fluorescence, higher = more signal;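 also: score combines 667 nm spot fluorescence with signal to noise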
Chain of Pro-neuregulin-1, membrane-bound isoform (Homo sapiens) (Q02297 whole entry, looked up, the tested form may be a part, canonical isoform): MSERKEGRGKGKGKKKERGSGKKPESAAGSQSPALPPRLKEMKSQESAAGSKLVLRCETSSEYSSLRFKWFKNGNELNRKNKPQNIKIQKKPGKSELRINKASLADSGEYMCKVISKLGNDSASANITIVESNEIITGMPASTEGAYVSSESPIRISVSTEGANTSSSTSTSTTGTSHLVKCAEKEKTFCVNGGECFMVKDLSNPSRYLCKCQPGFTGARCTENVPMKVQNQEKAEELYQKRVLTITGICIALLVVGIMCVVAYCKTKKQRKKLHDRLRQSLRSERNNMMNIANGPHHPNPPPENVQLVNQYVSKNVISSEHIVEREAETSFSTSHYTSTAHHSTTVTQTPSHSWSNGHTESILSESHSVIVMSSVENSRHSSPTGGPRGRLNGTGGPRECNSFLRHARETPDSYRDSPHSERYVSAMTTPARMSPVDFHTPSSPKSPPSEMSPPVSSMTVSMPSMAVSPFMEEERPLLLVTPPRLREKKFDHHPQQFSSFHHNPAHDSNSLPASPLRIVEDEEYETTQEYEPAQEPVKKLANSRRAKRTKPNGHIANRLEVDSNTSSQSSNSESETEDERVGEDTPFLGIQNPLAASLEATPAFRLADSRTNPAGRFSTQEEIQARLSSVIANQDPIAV

[7] = system: Neuregulin-1 EGF-like domain; test: binders of neuregulin-1 EGF-like domain, primary screen, biochemical, small-molecule microarray, 635 nm fluorescence (AID 1081); settings: small-molecule microarray binding, higher = more signal;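 also: binding of the protein to compounds printed on small-molecule microarray slides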
[8] = FRG1 promoter luciferase signal modulators, primary screen, FRG1 inhibition for FSHD, cell-based, C2C12 myotubes, firefly/Renilla luciferase, luminescence (AID 1084); settings: higher = more signal, called active from +8 up or from −8 down
[9] = binders of probe aFST on microarray, primary screen, stem cell growth factor project, biochemical, small-molecule microarray, fluorescence 635/667 (AID 1086); settings: higher = more signal;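 also: score merges 667 nm fluorescence with signal-to-noise of each printed compound spot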
[10] = binders of probe aHhip on microarray, primary screen, stem cell growth factor project, biochemical, small-molecule microarray, fluorescence 635/667 (AID 1087); settings: higher = more signal;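 also: score merges spot fluorescence at 667nm with spot signal to noise ratio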

SMILES | composite z-score [1] | composite z-score [2] | composite z-score [3] | composite z-score [4] | composite z-score [5] | composite z-score [6] | composite z-score [7] | z-score [8] | composite z-score [9] | composite z-score [10]
COCCOC(=O)N1C(=O)[C@@]2(c3ccccc31)[C@H](C(=O)NC[C@H](O)c1ccccc1)[C@H]1C(=O)O[C@H](c3ccccc3)[C@H](c3ccccc3)N1[C@@H]2c1ccc(OCCO)cc1 | -0.242 | 0.591 | -0.113 | 0.36 | 1.38 | 0.977 | 1.08 | -0.31 (inactive) | 0.53 | 0.0283
C=C(CCCC)C(=O)CC[C@H](OC(=O)c1cccnc1)c1cccc(OCCO)c1 | 0.17 | -0.218 | -0.157 | 0.387 | -0.818 | 0.941 | 0.762 | -0.594 (inactive) | 0.0945 | -0.236
CCOC(=O)C1=CCC(C(C)(C)C)N(S(=O)(=O)c2ccc(C)cc2)C1 (stereo not given) | -0.735 | 2.2 | 0.0954 | 1.23 | 1.49 | 0.673 | 1.19 | -2.07 (inactive) | 0.533 | 0.0139
COc1ccc(C(=O)Nc2cccc(CN3C(=O)[C@]4(O[C@H](CC(=O)N5CCC[C@H]5CO)[C@@H]([Si](C)(C)c5ccc(OC)cc5)[C@@H]4C)c4ccccc43)c2)cc1 | -0.0422 | 0.717 | 0.0257 | 0.394 | 0.135 | 0.847 | 1.12 | -1.22 (inactive) | 0.156 | -0.253
COc1ccc([Si](C)(C)[C@H]2[C@H](CCn3cc([C@H](O)c4ccccc4)nn3)O[C@@]3(C(=O)N(Cc4cccc(N5CCC5=O)c4)c4ccccc43)[C@@H]2C)cc1 | 0.386 | 0.238 | -0.0894 | 0.164 | -0.404 | -0.0001 | 0.557 | -1.99 (inactive) | -0.0509 | -0.191
[N-]=[N+]=NCc1ccccc1C[C@]1(C(=O)NCCN2CCOCC2)N=C(c2ccc(OCCCO)cc2)O[C@H]1c1ccccc1N=[N+]=[N-] | 0.446 | 0.57 | 0.0618 | 0.855 | 1.57 | 1.6 | 1.29 | -0.653 (inactive) | 1.25 | -0.236
O=C1c2ccccc2[C@@]2(Cc3ccccc3N(Cc3ccccc3)C2=O)[C@H](c2ccc(CO)cc2)N1C1CCCCC1 | -0.382 | -0.832 | -0.152 | -0.0341 | -0.203 | 0.662 | 1.37 | -0.0414 (inactive) | -0.244 | -0.201
CCOC(=O)C1=C[C@@H](CC)N(S(=O)(=O)c2ccc(C)cc2)[C@H]1c1ccccc1 | 0.119 | -0.872 | 0.0603 | 0.572 | 1.61 | 1.1 | 0.919 | -1.74 (inactive) | 0.962 | 0.0373
CS(=O)(=O)CCOC(=O)C1=CC(c2ccc(CO)cc2)=CC(C2CC2)N(Cc2cc3c(cc2Br)OCO3)C=C1C(=O)OCCS(C)(=O)=O (stereo not given) | -0.232 | 0.28 | -0.0266 | 0.959 | 1.13 | 1.78 | 1.27 | -2.1 (inactive) | 0.566 | 0.245
Cc1ccc([C@H]2[C@H](C(=O)O)[C@H](Sc3ccccc3)[C@@H](C(C)C)N2S(=O)(=O)c2ccc(C)cc2)cc1 | -0.182 | -0.126 | 0.167 | 0.307 | 1.49 | 1.78 | 0.945 | -2.58 (inactive) | 1.31 | -0.226
[N-]=[N+]=NCc1ccccc1[C@@H]1OC(c2ccc(OCCCO)cc2)=N[C@]1(Cc1ccccc1N=[N+]=[N-])C(=O)NCc1ccccc1 | -0.253 | 0.485 | -0.0287 | 0.272 | 1.15 | 0.612 | 1.05 | -1.66 (inactive) | 0.221 | -0.113
CCOC(=O)C1=CC[C@@H](c2ccccc2)N(S(=O)(=O)c2ccc(C)cc2)[C@H]1C(=O)OCC | 0.138 | -0.0127 | 0.338 | 0.641 | 1.25 | -0.196 | 1.03 | -2.4 (inactive) | 0.603 | -0.108
CCOC(=O)C[C@H]1[C@H](OC(=O)Cc2ccc3c(c2)OCO3)[C@@H](NC(=O)C2CCCCC2)c2cc(OCCCO)ccc2N1C(=O)Cc1ccc(OC)cc1 | -0.397 | 0.0664 | -0.048 | 0.145 | 1.17 | -0.054 | 0.86 | -2.5 (inactive) | 0.364 | 0.0515
[N-]=[N+]=Nc1ccccc1C[C@]1(C(=O)NCCN2CCOCC2)N=C(c2ccc(OCCCO)cc2)O[C@H]1c1ccccc1 | -0.283 | 0.309 | -0.085 | 0.271 | 1.05 | 1.07 | 1.25 | -0.897 (inactive) | 0.892 | 0.0373
O=C1O[C@@H](c2ccccc2)[C@@H](c2ccccc2)N2[C@@H](c3ccc(OCCO)cc3)[C@]3(C(=O)Nc4ccccc43)[C@@H](C(=O)Nc3nc4ccccc4s3)[C@H]12 | 0.509 | 0.58 | 0.0732 | 0.962 | 1.49 | 1.45 | 1.3 | -3.08 (inactive) | 1.01 | 0.629
CCCCCN1CC=CC23O[C@@H]4/C=C\CCC(C)OC(=O)C4[C@H]2C(=O)N(CCCCCO)[C@@H]3C1=O (stereo not given in full) | -0.0551 | 0.698 | -0.0871 | -0.524 | -0.862 | 0.948 | -0.69 | 0.312 (inactive) | -0.467 | 0.344
C#CCN(C(/C=C/c1ccccc1)CO)C(C(=O)O)c1ccccc1 (stereo not given) | -0.27 | -0.769 | -0.159 | 0.263 | 0.0504 | -0.165 | -0.435 | 1.2 (inactive) | -0.652 | -0.284
O=C1OCCC=C[C@H]2OC34C=CCN(Cc5ccccc5)C(=O)[C@H]3N(CCCO)C(=O)[C@@H]4C12 (stereo not given in full) | -0.274 | 0.0519 | -0.116 | -0.479 | -0.747 | -0.555 | 0.187 | -0.138 (inactive) | -0.327 | -0.0003
C=C(COC)C(=O)CC[C@@H](OC(=O)c1cccnc1)c1ccc(CO)o1 | -0.376 | 0.0139 | -0.085 | -0.0132 | 0.167 | 1.16 | 0.645 | 0.614 (inactive) | 0.0848 | 0.274
COc1ccc([Si](C)(C)[C@H]2[C@H](CC(=O)N(CCO)Cc3ccccc3)O[C@@]3(C(=O)N(Cc4cccc(N5CCC5=O)c4)c4ccccc43)[C@@H]2C)cc1 | 0.0204 | 0.906 | -0.131 | 0.55 | 0.629 | 1.18 | 1.07 | -1.55 (inactive) | -0.194 | -0.13
O=C1C2C=CC(C(O)c3ccc(B(O)O)cc3)N(Nc3ccccc3)C2C(=O)N1c1ccccc1 (stereo not given) | 0.72 | 0.0762 | 0.0533 | -0.132 | 0.971 | 1.38 | -0.401 | 4.59 (inactive) | 0.302 | -0.299
COc1ccc(C#Cc2ccc3c(c2)[C@]2(C(=O)N3)[C@H](C(=O)NC[C@H](O)c3ccccc3)[C@H]3C(=O)O[C@H](c4ccccc4)[C@H](c4ccccc4)N3[C@@H]2c2ccccc2OCCO)cc1 | -0.185 | 0.324 | 0.0128 | 0.688 | 1.29 | 1.56 | 1.19 | 0.162 (inactive) | 0.653 | -0.0994
CCOC(=O)C[C@H]1[C@H](OC(=O)c2ccccc2-c2ccccc2)[C@@H](NC(=O)Cc2ccc(OC)cc2)c2cc(OCCCO)ccc2N1C(=O)c1ccccc1 | -0.0656 | 0.629 | -0.0942 | 0.321 | 0.125 | -0.299 | -0.537 | -0.735 (inactive) | 0.369 | -0.0645
COC(=O)c1ccc(C(O)C2C=CC3C(=O)N(c4ccccc4)C(=O)C3N2Nc2ccc(C#N)cc2)o1 (stereo not given) | 0.042 | 0.465 | 0.0394 | 0.865 | 1.33 | 0.665 | 1.34 | 0.447 (inactive) | 0.478 | -0.199
CO[C@H]1O[C@H](CO)[C@@H](OC(=O)Nc2ccc(Oc3ccccc3)cc2)[C@H](OC(=O)Nc2ccccc2)[C@H]1OC(=O)Nc1ccccc1 | 0.096 | 0.95 | 0.0732 | 1.16 | 1.48 | 1.3 | 1.39 | 0.119 (inactive) | 0.446 | -0.0346
C=C(COC)C(=O)CC[C@H](OC(C)=O)c1cccc(OCCO)c1 | -0.0206 | 1.66 | -0.0767 | 0.553 | -0.844 | -0.13 | -0.208 | 0.39 (inactive) | -0.392 | -0.291
CN(C)C(=O)[C@@]1(CCC(=O)OC(C)(C)C)N=C(c2ccc(OCCCO)cc2)O[C@H]1c1ccccc1 | 1.01 | 2.11 | 0.112 | 0.31 | -0.282 | 1.92 | 1.33 | -0.624 (inactive) | 0.356 | 0.597

From PubChem BioAssay
